# aSyn 5UTR act = Activators via SNCA 5'UTR binding, MLPCN; alpha-synuclein 5'UTR reporter, activators screen; activity score, % (tested at 7.5 µM), hits read low; 300,000 compounds, 7.1% hits; AID 1814, 2009; in the data active means activity score below about -60%
# * marks the source's active call; other numbers are inactive results. The list is a sample of the results.
SMILES,aSyn 5UTR act
O=C(Nc1ccccc1)OCc1cc(-c2ccccc2Cl)on1,-160*
O=C(Nc1ccccc1)Nc1ccc(Nc2ccccc2)cc1,-111*
COC(=O)c1cccc(NC(=O)c2onc3c2CCCC3)c1,79
COC(=O)c1ccc(COC(=O)CCC(=O)c2cccs2)cc1,-84*
O=C(N/N=C/c1ccccc1C(F)(F)F)c1ccc(O)cc1,-135*
COC(=O)c1ccc(N)nc1,-79*
Cc1ccc(-c2cc(C(=O)N3CCCC3)no2)cc1,53
Cc1cccc(Nc2nc(N)c([N+](=O)[O-])c(N3CCCC(C)C3)n2)c1 (stereo unspecified),59
CCN(CC)C(=O)Oc1ccc2c(=O)c(-c3ccc(OC)cc3)coc2c1,-125*
COC(=O)c1ccc2nc(NC(=O)C(C)(C)C)sc2c1,60
Cc1ccccc1NC(=O)/C=C/c1cccs1,-119*
O=c1c2ccccc2nc2oc3ccccc3n12,-148*
COc1ccc2c(Cn3cnc4cc([N+](=O)[O-])ccc4c3=O)cc(=O)oc2c1,72
Cc1ccc(NC(=O)c2ccc3ccccc3n2)nc1,-163*
COc1ccc(-n2ncc(Cl)c(Cl)c2=O)cc1,-155*
CCNc1nc(C)c2cc(Br)c(=O)n(CC)c2n1,76
N#Cc1c(NC(=O)C2CCCO2)sc2c1CCCCCC2 (stereo unspecified),-98*
COc1cc2c(cc1NC(=O)COC(=O)C(CCSC)NC(=O)c1ccccc1Cl)oc1ccccc12 (stereo unspecified),-136*
CC1CC(C)(C)Nc2ccc(OC(=O)c3ccco3)cc21 (stereo unspecified),70
CCOc1ccc(N/C=C/C(=O)c2ccccc2)c([N+](=O)[O-])c1,87
FC(F)(F)c1cnc(-c2cnc(-c3cccnc3)nc2)c(Cl)c1,-124*
O=C1c2cccc3cccc(c23)C(=O)N1CCc1ccccc1,-246*
CCOc1cc(/C=C(\C#N)C(N)=O)ccc1OCc1c(C)no[n+]1[O-],-63*
c1ccc(CCNCC2COc3ccccc3O2)cc1 (stereo unspecified),-64*
Cc1ccc(-c2csc(NC(=O)c3ccno3)n2)cc1,-128*
SMILES,aSyn 5UTR act
O=C(NC(=Nc1nc2ccccc2o1)NC(=O)c1ccccc1)c1ccccc1,-105*
CCCOc1ccc(/C=N/Nc2ccccc2[N+](=O)[O-])c(OCCC)c1,-133*
Cc1csc(NC(=O)Nc2ccc(Cl)cc2)n1,-115*
COC(=O)C1CC23C=CCN4CCC5(c6ccccc6NC15C2C)C43 (stereo unspecified),94
O=C(NN(c1ccccc1)c1ccccc1)c1ccc([N+](=O)[O-])o1,-83*
CCCCN(C(=O)NC(=O)Nc1cccc(C)c1C)S(C)(=O)=O,-92*
O=C(Nc1ccccc1)c1ccc(Br)o1,-73*
O=C(Nc1ccc(CN2CCOCC2)cc1)c1ccco1,-69*
O=C(Nc1ccccc1)c1ccc(NC(=O)C2CC2)cc1,-105*
NC(=O)CSc1nc(C2CC2)nc2sc3c(c12)CCCC3,-109*
CCOC(=O)c1ccc(Nc2nc(N)c3cc(OC)c(OC)cc3n2)cc1,-104*
COc1ccc(N=c2sc3ccccc3n2C)cc1,-172*
Nc1cccc(C(=O)OCC(=O)c2ccccc2)c1,-86*
C/C(=N\NC(=O)c1ccccc1F)c1cccc(NC(=O)c2ccc(C)cc2)c1,-74*
c1cncc(-c2nc3ccccc3s2)c1,-148*
NC(=O)c1ccc(NC(=O)C#Cc2ccccc2)cc1,-112*
O=c1cc(-c2ccco2)oc2ccc(Cl)cc12,-96*
CC(C)(C)c1ccc(S(=O)(=O)NCC(=O)Nc2ccc(-c3nc4ccccc4s3)cc2)cc1,-101*
COc1cccc(C(=O)Nc2ccc(C(F)(F)F)n(C)c2=O)c1,-71*
O=C(COc1ccc(Cc2ccccc2)cc1)c1ccc(F)cc1,-72*
COc1ccc(NC(=O)CSCc2ccccc2C)cc1,-90*
N#C/C(=N\Nc1ccc([N+](=O)[O-])cc1)C(=N)N1CCOCC1,-109*
N#Cc1ccsc1NC(=O)COC(=O)c1ccc2ccccc2c1,-203*
COc1cccc(OCc2cc(C(=O)NC(C)c3cnn(C)c3C)no2)c1 (stereo unspecified),-77*
O=C(Nc1ccccc1Cl)C(=O)c1cn(CC(=O)N2CCOCC2)c2ccccc12,-125*
SMILES,aSyn 5UTR act
O=C(COc1ccccc1Cl)c1ccc2c(c1)CCCC2,-201*
COc1ccc2cc(C(=O)NCc3ccco3)c(=O)oc2c1,-93*
CC(C)(C)C(=O)O/N=C(\N)COc1cccc(Cl)c1,-125*
CN(C)c1ccc(C2Nc3ccccc3C(=O)N2CCCN2CCOCC2)cc1 (stereo unspecified),-120*
O=C(CCc1ccc(S(=O)(=O)N2CCOCC2)cc1)OCc1nc2ccccc2s1,-85*
CCOC(=O)Cc1csc(NC(=O)/C=C\c2ccccc2)n1,-74*
CCOc1ccc2[nH]c(C(=O)N/N=C/c3ccc(OC)cc3)cc2c1,76
COc1ccc(-c2nc3ccccc3s2)cc1O,85
O=C(COc1ccccc1C(=O)c1cnn(-c2ccccc2)c1)Nc1ccc2ccccc2c1,-136*
O=C(/C=C/c1ccccc1)C1=C(O)C(=O)N(CCO)C1c1ccccc1[N+](=O)[O-] (stereo unspecified),-62*
COc1cn(-c2ccccc2)nc1C(=O)Nc1ccccc1,-66*
c1ccc(NCc2nc(-c3ccccc3)no2)cc1,-133*
CC(C)C(OC(=O)c1ccccc1)c1nccc2ccccc12 (stereo unspecified),-116*
C/C(=N\NC(=O)c1ccc2c(c1)OCO2)c1ccc2c(c1)OCO2,-83*
O=[N+]([O-])c1cnc(Nc2ccc(Cl)cn2)c([N+](=O)[O-])c1,-129*
Oc1ccc(-c2csc(-c3cccnc3)n2)c(O)c1,-101*
Cc1cc(Cl)ccc1OCC(=O)Nc1cccnc1,-108*
Fc1ccccc1-c1nc(-c2ccc(Br)o2)no1,-74*
O=C(OCC(=O)c1cccc2ccccc12)c1ccc(CO)cc1,-98*
COC(=O)c1ccc(/C=C/c2nc3ccccc3c(=O)[nH]2)cc1,-136*
Cc1nonc1NC(=O)CSc1nc2c(C)cccc2cc1C#N,-98*
Cc1nc2ccc(C(=O)OCc3ccccc3Br)cc2nc1C,-166*
CC(C)c1ccc(N=C2NN=C(c3cccs3)CS2)cc1,-145*
Cc1ccnc(NC(=O)COc2ccc3c(c2)CCC3)c1,-90*
COc1ccc(C(=S)N2CCOCC2)cc1OS(=O)(=O)c1ccccc1[N+](=O)[O-],-70*
SMILES,aSyn 5UTR act
COc1cc(/C=N/NC(=O)c2ccoc2C)cc(OC)c1OC,-81*
Cn1cc(C(=O)C(=O)NC2CCCCC2)c2ccccc21,-68*
CCn1c(C)nc2c(C)[n+](CC(=O)c3ccc(Br)cc3)ccc21,-106*
CC(=O)c1sc(N/N=C\c2ccc(N(C)C)cc2)nc1C,-135*
CC(NS(=O)(=O)c1cccc(Cl)c1)C(=O)Nc1ccc(-c2nc3ccccc3s2)cc1 (stereo unspecified),-139*
O=C(/C=C/Nc1ccc(F)c(F)c1)c1ccc(Br)cc1,-192*
Nc1c(-c2cccs2)cnn1-c1nc(-c2ccc(F)cc2)cs1,-124*
